# Measured values as given in PubChem BioAssay.
# Calls of active or inactive are those of the source. Unless noted, the rule behind the calls is not given here.
# Key:
# [1] = compound effects on lung adenocarcinoma cell viability – A549, calcein-AM fluorescence, 48 h, basal, profiling panel (AID 1162); conditions: higher = more signal; note: test concentration not given here
# [2] = compound effects on differentiated 3T3-L1 adipocyte viability – cell-based, 3T3-L1 adipocytes, calcein-AM fluorescence, 48 h, basal, profiling panel (AID 1163); conditions: 3T3-L1 adipocytes viability, higher = more signal; note: test concentration not given here
# [3] = compound effects on hepatocellular carcinoma cell viability – HepG2, calcein-AM fluorescence, 48 h, basal, profiling panel (AID 1164); conditions: higher = more signal; note: test concentration not given here
# [4] = compound effects on multiple myeloma cell viability – MM1S, calcein-AM fluorescence, 48 h, basal, profiling panel (AID 1165); conditions: higher = more signal; note: test concentration not given here
# [5] = calcein-AM signal in unstimulated myeloma cells – cell-based, calcein-AM fluorescence, 48 h, PK04 Diversity Set, profiling panel (AID 1166); conditions: RPMI8226 myeloma viability, higher = more signal;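 note: cells grown under basal conditions without added stimulus; test concentration not given here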
# [6] = JC-1 mitochondrial signal, unstimulated HepG2 cells – cell-based, JC-1 fluorescence, 24 h, 100 nL compound, profiling panel (AID 1167); conditions: HepG2 mitochondrial potential, higher = more signal; note: test concentration not given here
# [7] = JC-1 mitochondrial signal, unstimulated adipocytes – cell-based, JC-1 fluorescence, 3T3-L1 adipocytes, 24 h, 100 nL compound, profiling panel (AID 1168); conditions: JC-1 mitochondrial fluorescence, higher = more signal, called active from +8 up or from −8 down; note: test concentration not given here
# [8] = JC-1 mitochondrial signal, unstimulated myeloma cells – cell-based, JC-1 fluorescence, RPMI8226, 24 h, 100 nL compound, profiling panel (AID 1169); conditions: JC-1 mitochondrial potential fluorescence, higher = more signal; note: test concentration not given here
# [9] = JC-1 mitochondrial signal, unstimulated MM1S myeloma – cell-based, JC-1 fluorescence, 24 h, 100 nL compound, profiling panel (AID 1170); conditions: MM1S mitochondrial potential, higher = more signal; note: test concentration not given here
# [10] = resazurin metabolic signal in A549 cells – cell-based, resazurin fluorescence, 24 h, PK04 Diversity Set, profiling panel (AID 1171); conditions: A549 viability, higher = more signal, called active from +8 up or from −8 down; note: test concentration not given here
# [11] = resazurin metabolic signal in HepG2 cells – cell-based, resazurin fluorescence, 24 h, PK04 Diversity Set, profiling panel (AID 1172); conditions: HepG2 viability, higher = more signal; note: test concentration not given here
# [12] = budding yeast growth changes without added modifier – OD600, strain BY4716, 24 h, basal condition, primary screen (AID 1173); conditions: S. cerevisiae BY4716 growth, OD600, 24 h; higher = more signal, called active from +8 up or from −8 down
# [13] = viability profiling in MM1S myeloma cells – cell-based, resazurin fluorescence, basal, 24 h, PK04 Diversity Set, profiling panel (AID 1174); conditions: higher = more signal, called active from +8 up or from −8 down; note: test concentration not given here
# [14] = target: Dihydroorotate dehydrogenase (quinone), mitochondrial (Plasmodium falciparum (isolate 3D7)) (UniProt Q08210); test: inhibition of P. falciparum DHODH – biochemical, C-terminal His tag, absorbance 600 nm, primary screen (AID 1175); conditions: PfDHODH enzyme, DCIP absorbance 600 nm; higher = more signal, called active from +8 up or from −8 down;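 note: recombinant parasite enzyme with a five histidine tag at its C terminus; test concentration not given here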
# [15] = inhibition of PAO1 biofilm formation – strain PAO1, LB-PBS medium, absorbance 600 nm, primary screen (AID 1176); note: test concentration not given here; conditions: P. aeruginosa PAO1 growth/biofilm, A600, 12 h; higher = more signal
# [16] = growth modulation of vineyard yeast isolate – strain RM11-1a, OD600, basal, 24 h, primary screen (AID 1177);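 note: cultures grown under basal conditions with no added stressor; test concentration not given here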; conditions: S. cerevisiae RM11-1a growth, OD600, 24 h; higher = more signal, called active from +8 up or from −8 down
# [17] = growth of efflux-deficient E. coli DRC39 – strain DRC39, OD650, 24 h, E. coli filamentation inducers, primary screen (AID 1178);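 note: growth measured as culture turbidity by optical density at 650 nm; test concentration not given here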; conditions: E. coli DRC39 acrAB, higher = more signal, called active from +8 up or from −8 down
# [18] = growth of efflux-deficient E. coli DRC39 – strain DRC39, OD650, 48 h, E. coli filamentation inducers, primary screen (AID 1179);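 note: screen aims at cell division blockers that make cells filament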; conditions: E. coli DRC39 delta-acrAB growth, higher = more signal, called active from +8 up or from −8 down
# [19] = viability profiling in RPMI8226 myeloma cells – cell-based, resazurin fluorescence, basal, 24 h, PK04 Diversity Set, profiling panel (AID 1180); conditions: higher = more signal;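 note: RPMI8826 multiple myeloma cell line at 5000 cells per well; test concentration not given here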
# [20] = target: E3 ubiquitin-protein ligase XIAP (Homo sapiens) (UniProt P98170); test: small molecules binding XIAP protein – biophysical, small-molecule microarray, fluorescence 635 nm, primary screen (AID 1181); conditions: higher = more signal;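 note: score merges 667 nm emission and signal to noise over triplicate slides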
# E3 ubiquitin-protein ligase XIAP (Homo sapiens), sequence (P98170 whole entry, looked up): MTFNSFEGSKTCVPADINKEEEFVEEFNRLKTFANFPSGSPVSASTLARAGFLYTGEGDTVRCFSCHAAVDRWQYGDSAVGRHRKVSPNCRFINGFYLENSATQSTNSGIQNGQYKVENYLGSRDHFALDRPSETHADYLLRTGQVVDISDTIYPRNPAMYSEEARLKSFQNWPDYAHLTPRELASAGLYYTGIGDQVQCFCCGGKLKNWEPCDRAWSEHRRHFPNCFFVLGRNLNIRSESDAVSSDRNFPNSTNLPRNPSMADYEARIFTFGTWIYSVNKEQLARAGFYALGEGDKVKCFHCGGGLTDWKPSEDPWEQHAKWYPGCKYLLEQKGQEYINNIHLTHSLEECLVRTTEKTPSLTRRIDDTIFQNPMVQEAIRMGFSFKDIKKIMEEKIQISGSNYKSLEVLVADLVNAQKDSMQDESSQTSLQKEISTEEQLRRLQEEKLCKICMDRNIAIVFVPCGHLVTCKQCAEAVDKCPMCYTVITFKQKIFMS
# Dihydroorotate dehydrogenase (quinone), mitochondrial (Plasmodium falciparum (isolate 3D7)), sequence (Q08210 whole entry, looked up): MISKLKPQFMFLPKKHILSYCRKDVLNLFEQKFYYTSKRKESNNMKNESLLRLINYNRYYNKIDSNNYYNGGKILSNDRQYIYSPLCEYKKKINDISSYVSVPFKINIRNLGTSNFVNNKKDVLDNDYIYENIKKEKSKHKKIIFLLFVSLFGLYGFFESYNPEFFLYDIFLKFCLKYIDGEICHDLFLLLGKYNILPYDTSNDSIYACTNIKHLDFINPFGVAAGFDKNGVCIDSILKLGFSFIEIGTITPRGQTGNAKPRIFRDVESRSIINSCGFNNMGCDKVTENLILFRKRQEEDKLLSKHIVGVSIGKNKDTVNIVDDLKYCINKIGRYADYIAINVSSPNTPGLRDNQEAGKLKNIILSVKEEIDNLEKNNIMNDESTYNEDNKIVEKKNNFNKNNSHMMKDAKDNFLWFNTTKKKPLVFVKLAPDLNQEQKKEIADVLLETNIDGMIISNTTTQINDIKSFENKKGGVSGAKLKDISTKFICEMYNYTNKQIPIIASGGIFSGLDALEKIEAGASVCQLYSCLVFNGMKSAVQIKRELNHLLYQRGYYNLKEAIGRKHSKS
Structure (SMILES),z-score [1],z-score [2],z-score [3],z-score [4],z-score [5],z-score [6],z-score [7],z-score [8],z-score [9],z-score [10],z-score [11],z-score [12],z-score [13],composite z-score [14],z-score [15],z-score [16],z-score [17],z-score [18],z-score [19],composite z-score [20]
CCCCCN1CC=CC23O[C@@H]4/C=C\CCCOC(=O)C4[C@H]2C(=O)N(C(C)CO)[C@@H]3C1=O (stereo not given in full),0.327,-0.0628,-0.0728,1.16,0.15,0.37,0.0667 (inactive),1.08,-1.13,0.423 (inactive),0.652,0.102 (inactive),0.295 (inactive),-0.298 (inactive),0.398 (inactive),0.493 (inactive),1.25 (inactive),0.945 (inactive),0.541,-0.162
CC1=C2[C@@H](CCc3ccccc3)OB(O)C[C@@H]2[C@@H]2C(=O)N(C)C(=O)[C@@H]2C1,-0.0116,0.417,-0.21,-2.12,0.339,-1.18,-0.467 (inactive),-0.519,-0.423,0.0857 (inactive),0.157,-2.36 (inactive),-0.313 (inactive),-0.628 (inactive),0.212 (inactive),0.154 (inactive),0.672 (inactive),0.561 (inactive),-0.265,-0.239
NC(=O)NCC#Cc1ccc2c(c1)[C@]1(C(=O)N2)[C@H](C(=O)N2CCN(c3ncccn3)CC2)[C@H]2C(=O)O[C@H](c3ccccc3)[C@H](c3ccccc3)N2[C@@H]1c1ccc(O)cc1,0.348,-0.173,-0.388,-0.977,0.18,-1.99,-1.02 (inactive),-0.315,0.247,-0.292 (inactive),-0.727,1.14 (inactive),-0.234 (inactive),-2.21 (inactive),1.16 (inactive),0.939 (inactive),-0.192 (inactive),-0.15 (inactive),-1.36,-0.0577
O=C1O[C@@H](c2ccccc2)[C@@H](c2ccccc2)N2[C@@H](c3ccc(OCCO)cc3)[C@]3(C(=O)Nc4ccc(C#CC5=CCCCC5)cc43)[C@@H](C(=O)NC[C@H](O)c3ccccc3)[C@H]12,0.152,1.49,0.348,0.0056,-2.81,-1.93,-0.106 (inactive),-0.875,-1.24,-0.956 (inactive),-0.661,1.49 (inactive),-1.94 (inactive),-0.729 (inactive),3.14 (inactive),2.72 (inactive),-0.107 (inactive),-0.245 (inactive),-3.11,-0.118
Oc1ccc2cc[n+](Cc3cc4c(cc3Br)OCO4)cc2c1,1.58,-0.35,0.312,0.677,-1.77,-1.12,0.418 (inactive),-0.123,0.313,-0.585 (inactive),-0.269,-0.72 (inactive),-0.526 (inactive),-0.625 (inactive),-0.159 (inactive),1.31 (inactive),0.364 (inactive),0.161 (inactive),-0.135,-0.281
COC(=O)[C@@]1(Cc2ccc(F)cc2)[C@H]2c3cc(C(=O)N4CCCC4)n(Cc4ccc(C)c(F)c4F)c3C[C@H]2CN1C(=O)c1ccccc1,-0.858,-0.82,0.97,-3.35,-3.35,1.01,-1.02 (inactive),-0.59,-1.38,-0.718 (inactive),-1.15,0.289 (inactive),-1.42 (inactive),-1.23 (inactive),1 (inactive),0.22 (inactive),-0.107 (inactive),-0.11 (inactive),-0.588,-0.0483
CCOC(=O)C1=C[C@@H](c2ccccc2)N(S(=O)(=O)c2ccc(C)cc2)[C@H]1c1ccc(OC)cc1,-0.841,-0.0112,-0.157,-0.62,-0.926,1.03,-0.708 (inactive),0.692,-0.441,1.63 (inactive),-0.664,1.11 (inactive),-1.01 (inactive),-0.668 (inactive),0.0236 (inactive),0.409 (inactive),-1.06 (inactive),-0.834 (inactive),-1.24,-0.0428
Cc1cc(C)c(C(O)C2C=CC3C(=O)N(c4ccccc4)C(=O)C3N2Nc2ccccc2F)c(C)c1 (stereo not given),-0.472,-0.89,-0.631,-1.57,0.48,-1.84,-0.709 (inactive),-0.15,1.01,1.61 (inactive),0.485,2.01 (inactive),-0.371 (inactive),1.03 (inactive),0.971 (inactive),1.56 (inactive),-0.47 (inactive),-0.439 (inactive),-0.527,0.127
COC(=O)[C@@]1(Cc2ccccc2)[C@H]2c3cc(C(=O)N(C)C)n(Cc4ccc(C)o4)c3C[C@H]2CN1C(=O)c1ccccc1,-2.02,0.827,-0.735,-1.01,-3.69,0.598,-2.61 (inactive),-0.951,-1.88,-1.42 (inactive),-0.98,1.51 (inactive),-3.41 (inactive),-2.93 (inactive),3.55 (inactive),1.25 (inactive),-0.513 (inactive),-1.08 (inactive),-3.13,0.696
